Bioassay records from PubChem BioAssay.
TGFb SMAD3 inh = blocks TGF-b signaling. HepG2 CAGA-GFP TGF-b/SMAD3 reporter, GFP fluorescence, 18 h; TGF-beta stimulated, 500 pg/mL final. Potency, µM (highest dose often 46.1 µM), for the others: at the top dose activity, negative = inhibition, most hits filed as inhibitors. 1.2% of 410,000 active; further: potency means the concentration at half of the fitted maximal effect; on the % scale 0 is the no-effect control and ±100 the full control effect; nearly all actives have a fitted effect of over 65% in size
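Inhibition of TGF-beta-driven CAGA-GFP reporter expression in HEPG2 cells is measured by cellular GFP fluorescence after 18 h stimulation with 500 pg/mL recombinant TGF-beta in 1% FBS medium at 37 degrees C.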
IL1B secr inh = blocks inflammasome-driven IL-1 beta release | THP-1 LPS/ATP IL-1B secretion, AlphaLISA, 16 h; hits give low values | activity change, % at 57.5 µM | 4.7% of 360,000 active | AID 743279; in the data active means activity change below about -50%; inconclusive means mostly about -30% to -49%; further: on the % scale 0 is the no-effect control and ±100 the full control effect
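Secreted IL-1B measured by AlphaLISA bead assay after 16 h compound exposure of THP-1 cells; compounds (final up to 57.5 uM) added 1 h before LPS (250 ng/mL) and ATP (1.25 mM) stimulation; lower signal means less secretion.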
HT1080NT lethal = kills 2HG-producing HT-1080-NT fibrosarcoma cells; HT-1080-NT fibrosarcoma viability, CellTiter-Glo ATP luminescence, 48 h; Potency, µM (highest dose often 46.1 µM), without a hit: at the highest dose activity, negative = less viability, hits mostly cytotoxic; 1.6% of 360,000 active; AID 686970;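 further: NT is the 2HG producing partner of a matched IDH1 knockdown line; potency means the concentration at half of the fitted maximal effect; 0% = DMSO-treated cells and -100% = media-only wells without cells; nearly all actives have a fitted effect of over 55% in size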
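Compounds were tested in concentration-response format on HT-1080-NT cells for 48 hours at 37 degrees C. Cell viability came from CellTiter-Glo luminescence; curves were classified by r2, response magnitude and activity.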
HT1080 IDH1KD tx = HT-1080 IDH1 knockdown cell toxicity (counter line). HT-1080 IDH1 knockdown viability, ATP luminescence, 48 h. Potency, µM (doses to about 46.1 µM), for inactives: at the top dose activity, negative = toxicity, most hits filed as cytotoxic. 2% of 360,000 active. AID 686971;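 further: potency means the concentration at half of the fitted maximal effect; 0% = DMSO wells and -100% = cell-free medium wells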
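Knockdown cells (IDH1KD HT-1080) received compounds 2 h after plating at 750 cells/well and were kept 48 h at 37 °C in 5% FBS RPMI. A CellTiter-Glo luminescence read gave % activity for curve fitting.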
Giardia killer = kills Giardia lamblia. Giardia lamblia trophozoite viability. activity change, % at 7.66 µM, hits read low. 0.15% of 340,000 active; in the data active means activity change below about -80%; inconclusive means between about -30% and that limit;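 further: parasites exposed to compound for two days anaerobically before the ATP read; on the % scale 0 is the no-effect control and ±100 the full control effect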
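Killing of trophozoites was scored by loss of ATP luminescence after a 48 hrs anaerobic exposure to compounds at 37 deg C, using 100 cells per well.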
HepG2 tox = kills HepG2 cells in TGF-b inhibitor counter-screen. HepG2 CAGA-GFP viability, ATP luminescence, 18 h. 0.76% of 410,000 active. Potency, µM (titrated, usually from 46.1 µM), inactives show at the highest dose activity change, negative = cytotoxicity, most hits filed as cytotoxic. AID 588856; further: potency means the concentration at half of the fitted maximal effect
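HepG2 CAGA-GFP cells (1000/well, DMEM with 1% FBS) received compound, then TGF-beta at 500 pg/mL final, and were incubated 18 hours at 37 degrees C. Viability was read by CellTiter-Glo luminescence. Media-only wells were set as complete cell-killing and DMSO as no toxicity.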
An asterisk follows results filed as active; ? = inconclusive; / = not tested or not shown; [ ] = another dose, or the depositor's remark. Compounds with a hit are over-represented: about 6.5% of the library has one in this group of screens. Unless noted, the call rests on the fitted dose curve; in most records, active means well fitted curve in the direction sought with a large enough effect; inconclusive means small, poorly fitted or top-dose-only effect, or another doubt; inactive means no such curve, though single readings can be large; an effect the other way counts as inactive or inconclusive.

SMILES | TGFb SMAD3 inh | IL1B secr inh | HT1080NT lethal | HT1080 IDH1KD tx | Giardia killer | HepG2 tox
CN(c1ccccc1)S(=O)(=O)c1cccc(NC(=O)c2cc(=O)c3ccccc3o2)c1 | 6.7% | -52.3* | -19.7% | -26.4% | -6.8 | -6.9%
CCCCOc1ncnc2c1[nH]c1ccc(C)cc12 | 0.0% | / | ? | 4.61µM* | -12.5 | -19.8%
COC(=O)[C@@]12C[C@@H](CC(=O)NCCC(C)C)C(=O)N(Cc3ccc4c(c3)OCO4)C1=CCC(C)(C)C2 | / | -55.2* | ? | ? | / | /
Cc1cc2c(NCC(C)O)ncnc2s1 (stereo not drawn) | ? | 18.5 | 29.7% | 1.0% | 2.6 | -1.8%
CCCCCCCCN1C(=O)[C@H](CC(=O)N2CCN(C(=O)c3ccco3)CC2)C[C@@]2(C(=O)OC)CC(C)(C)CC=C12 | / | -50.9* | ? | ? | / | /
Cc1ccnc(NC(=O)c2ccccc2NC(=O)c2ccc(Cl)cc2Cl)c1 | ? | 63.3 | 2.91µM* | 4.61µM* | -19.7 | -0.8%
COc1ccccc1C(=O)Nc1c(C(=O)N2CCN(C)CC2)oc2ccccc12 | 2.0% | -60.0* | 13.1% | 3.2% | 27.7 | -40.7%
COc1cc2cc(NC(C)=O)cc(NCc3ccccc3)c2cc1OC | -1.2% | -8.6 | 2.4% | -0.1% | 0.2 | -9.5%
COc1cc(/C=N/NC(=O)c2cc(-c3cccn3C)n[nH]2)cc(OC)c1OC | 34.8% | -85.3* | 2.1% | -6.5% | -6.8 | -20.1%
CCOCCCn1c(SCC(=O)OCC)nc2c(sc3ccccc32)c1=O | -10.5% | / | / | / | / | -18.6%
Cc1ccc(CN2CC(C(=O)N3CCN(c4ccccc4Cl)CC3)CC2=O)cc1 (stereo not drawn) | ? | -58.2* | 5.2% | 5.6% | 6.5 | -26.6%
C=CCNCCCCOc1ccccc1-c1ccccc1 | -2.3% | -84.9* | ? | ? | 1.6 | -6.8%
CS(=O)(=O)N1CCC(CO)(Cc2ccccc2C(F)(F)F)CC1 | 4.7% | 18.4 | 4.7% | -1.5% | -26.5 | -1.6%
CCCCN(CC)CCNC(=O)c1cc2c(=O)n(C)c3ccccc3c2s1 | ? | -86.2* | ? | ? | -2.7 | 12.6µM*
CC(=O)N1CCN=C1SCc1ccccc1Cl | 0.9% | -6.9 | 0.0% | -1.9% | 16.6 | -9.9%
O=C(CCl)N(O)c1ccc(C=Cc2ccccc2)cc1 | ? | -77.1* | -3.2% | -20.7% | 20.3 | -70.6%
O=C(O)CN1C(=O)/C(=C/c2cccc(Cl)c2)Oc2ccccc21 | 21.7% | 0.5 | -0.4% | -14.0% | -7.3 | 3.0%
CCOc1ccc2c(c1)C(C)=CC(C)(C)N2S(=O)(=O)c1ccc(NC(C)=O)cc1 | ? | 65.9 | 3.66µM* | 1.84µM* | 7.2 | -4.9%
CC(=O)Nc1cccc(-n2c(=O)n(Cc3ccccc3)c(=O)c3[nH]cnc32)c1 | -3.5% | -7.1 | -4.6% | -17.5% | -5.2 | -10.2%
CCCCNC(=O)c1onc(CSc2ccc(F)cc2)c1C(=O)NCCCC | -12.5% | -8.8 | -1.5% | -2.0% | -27.1 | -16.9%
CSc1ccc(CCNC(=O)c2ccc(CS(=O)Cc3ccccc3Cl)o2)cc1 (stereo not drawn) | -30.5% | -7.5 | -3.5% | -3.2% | 3.8 | -7.1%
CCn1cc(C(=O)NCc2cccnc2)c(=O)c2cc(F)c(N3CCN(C(=O)c4ccco4)CC3)cc21 | 0.0% | -20.9 | -1.1% | -12.8% | -9.1 | 0.3%
Nc1ccc(-c2nc3cc(N)ccc3o2)cc1 | -14.7% | -53.5* | -6.7% | -3.5% | -24.9 | -26.6%
CN1C(=O)/C(=C/c2ccc(O)c([N+](=O)[O-])c2)N(C)C1=S | 13.8% | 22.2 | -3.8% | -0.1% | -91.3* | -29.9%
COc1ccc(CNC(=O)C(C(C)C)N2Cc3ccccc3C2=O)cc1 (stereo not drawn) | -23.8% | / | / | / | / | -24.9%
SMILES | TGFb SMAD3 inh | IL1B secr inh | HT1080NT lethal | HT1080 IDH1KD tx | Giardia killer | HepG2 tox
Cc1nc2c(OCc3ccc(F)c(F)c3)cccn2c1N(C)C(=O)CCC1CCCC1 | ? | -12.8 | ? | 18.4µM* | / | -34.2%
CCNc1nc(-c2sc(NC(=O)C(C)(C)C)nc2C)c(-n2cc(-c3ccccc3)nn2)s1 | / | -76.5* | ? | ? | / | /
CCC(=O)c1ccc2c(c1)OCCO2 | 20.5% | -6.4 | 5.7% | 6.4% | 1.5 | 21.4%
CCOC(=O)c1cnc2cc(C(F)(F)F)ccc2c1Nc1ccc(F)cc1F | -1.7% | / | / | / | / | 5.8%
CCOC(=O)c1ccc(NC(=O)N2CCN(CCc3ccccc3)CC2)cc1 | 31.4% | -16.3 | -41.9% | ? | 14.6 | -39.5%
Cc1cc(C)cc(OCC(=O)Nc2ccc(F)cc2)c1 | -4.1% | -51.9* | 13.4% | 14.2% | 8.0 | -10.1%
CC(C)n1ncc2c(C(=O)N3CCN(c4ccccc4)CC3)cc(-c3ccccc3)nc21 | 0.0% | -9.2 | -27.0% | ? | -17.7 | -11.8%
COC(=O)N1C(=O)[C@@](Cc2ccccc2)(c2ccccc2)N1C(=O)OC | 7.94µM* | -95.1* | -23.9% | -11.6% | 8.4 | -96.9%
COc1ccc(-c2csc(NC(=O)C3CCCCN3S(=O)(=O)c3ccccc3)n2)cc1 (stereo not drawn) | -25.7% | -26.1 | -15.1% | -14.1% | 4.4 | -4.7%
O=C(Nc1nc2c(F)cccc2s1)c1ccc(S(=O)(=O)N2CCCc3ccccc32)cc1 | 3.1% | / | / | / | / | -9.5%
COc1ccc(CC(=O)N2CCc3cc(OC)c(OC)cc3C2COc2cc(C)cc(C)c2)cc1OC (stereo not drawn) | 14.1µM* | / | / | / | / | -17.9%
COc1ccc(CNCc2ccccc2[N+](=O)[O-])cc1OC | -3.0% | -2.6 | -5.7% | -1.1% | -6.6 | 2.9%
OC1CCN(Cc2cccc(Oc3ccccc3)c2)CC1 | -12.6% | 0.0 | -3.2% | -19.0% | 4.4 | -11.7%
COc1ccccc1C(=O)Nc1nc2ccccc2s1 | -21.4% | -1.2 | 25.9µM* | 20.6µM* | ? | 11.2µM*
CN(CCc1ccccc1)C(=O)c1ccc(NC(=O)Cc2ccc(NC(=O)C3CCCN(C(=O)c4ccccc4)C3)cc2)cc1 (stereo not drawn) | 0.1% | 0.0 | -0.8% | -25.6% | 7.8 | -3.9%
O=C(CSc1ncnc2c1nnn2Cc1ccccc1F)NCC1CCCO1 (stereo not drawn) | ? | -90.1* | -17.3% | ? | -0.2 | -11.7%
Cc1ncc([N+](=O)[O-])n1Cc1ccccc1 | 0.0% | 20.9 | -5.1% | -2.9% | -8.1 | -11.5%
Cc1cc(C(=O)N/N=C/c2c(C)[nH]n(-c3ccccc3)c2=O)n[nH]1 | 27.6% | -0.2 | -25.7% | -23.3% | -12.9 | -15.1%
CCc1ccc(CCC(=O)Nc2sc3c(c2C#N)CCCC3)o1 | -35.4% | 32.0 | 3.98µM* | 4.47µM* | -13.1 | -1.3%
